Compound activity deposited in PubChem BioAssay by several laboratories.
RmlCD inh mix = RmlC/RmlD inhibition, mixture screen | RmlC/RmlD coupled enzyme inhibition, 384-well mixture HTS | hit rate 0.39% among 110,000 | AID 1532 | inhibition, % at 5.5 µM; in the data active = inhibition above about 30%, passing the limit was not always enough
HIV RNase H inh = blocks HIV-1 RNase H cleavage of RNA/DNA duplex; P04585; RT-RNase H RNA/DNA duplex cleavage, fluorescence; inhibition, % at 10 µM; hit rate 1.9% among 65,000; in the data active = inhibition above about 50%
The depositor's hits bear a star; . = no result given; + = active, no number. Only a selection was taken, and hits are over-represented in it overall.

SMILES	RmlCD inh mix	HIV RNase H inh
Cc1nc(SCC(=O)Nc2ccccc2C(F)(F)F)c2c(=O)n(C)c(=O)n(C)c2n1	.	8
CCC1Oc2ccc(C)cc2N(CC(=O)N(Cc2cccnc2)Cc2ccc(C)o2)C1=O (stereo not drawn)	19	50*
COc1ccc(N=CC2=C(Nc3ccc(OC)cc3)c3c(C)nn(-c4ccccn4)c3CC2)cc1	61*	.
O=c1cc(-c2ccccc2Cl)c2c([nH]1)CCC2	4	13
COCCN(Cc1cc2cccc(C)c2[nH]c1=O)C(=O)c1ccccc1	-3	-2
COc1ccccc1CC(=O)O/N=C(\N)Cc1cccc2ccccc12	-14	.
NC(=O)c1cc[n+](CC2=C(C(=O)O)N3C(=O)[C@@H](NC(=O)C(c4ccccc4)S(=O)(=O)[O-])[C@H]3SC2)cc1 (stereo partly drawn)	-6	.
N#CC1=C2SCN(c3ccc(F)cc3)CN2C(=O)CC1c1cccc(F)c1 (stereo not drawn)	6	51*
CCn1c(Cc2ccccc2)nnc1SCC(=O)Nc1nc(C)cs1	8	.
CN(C)c1cccc(C(=O)OCc2cc(=O)oc3cc(O)ccc23)c1	59	.
COC(=O)c1nn(-c2ccc3c(c2)OCO3)cc1O	-2	.
O=C(O)c1cccc(N2CCCC2)c1	-10	3
CC(=O)c1sc(N)c(C(=O)OC(C)C)c1C	12	.
CCOC(=O)C(Cc1ccccc1)NS(=O)(=O)c1ccc(NC(C)=O)cc1 (stereo not drawn)	9	4
O=C(Nc1cccc(-c2nc3ccccc3[nH]2)c1)c1cccc(NC(=O)c2ccco2)c1	14	64*
CN1C(=S)SC(C)(NO)C1(C)C (stereo not drawn)	-9	51*
O=C(CN(c1ccccc1)S(=O)(=O)c1ccccc1)NCCSc1nc2ccccc2s1	-11	.
O=c1/c(=C\c2cccnc2)sc2nc3ccccc3n12	6	-30
CCC(=O)Nc1ccc(-c2nnc(SCC(=O)N3CCCCC3)n2C)cc1	-8	.
CCCc1cc(C(=O)Nc2sc(C)c(CC)c2C#N)no1	.	53*
COc1ccc2oc(-c3ccc(C)c(NC(=O)CSc4ccc(Cl)cc4)c3)nc2c1	-12	.
CCOC(=O)N1CCN(c2cc3[nH]c(=S)[nH]c3cc2F)CC1	-10	61*
CC1CCc2c(sc(N)c2C(N)=O)C1 (stereo not drawn)	-43	65*
CCC(=O)Oc1ccc2c(C)c(Cl)c(=O)oc2c1	+	-6
O=C(c1cc(-c2cccs2)on1)N1CCN(c2ccccc2)CC1	.	57*
SMILES	RmlCD inh mix	HIV RNase H inh
O=C(NCCO)c1ccc2nc(-c3ccco3)c(-c3ccco3)nc2c1	13	.
O=C(Cn1cc(C(=O)c2cccs2)c2ccccc21)NCC1CCCO1 (stereo not drawn)	-10	-1
CCOc1ccccc1N1CCN(S(=O)(=O)c2cccs2)CC1	-6	-9
COC(=O)c1cc(Cl)c(NC(=O)/C=C/c2ccc(Cl)cc2)cc1OC	-4	.
Cc1cc(C)nc(Nc2ccc(N3CCOCC3)cc2)n1	-1	4
COc1ccccc1NCc1nnc(SCC(=O)N/N=C/c2ccco2)n1-c1ccc(Cl)cc1Cl	-14	.
O=C(CCN1C(=O)/C(=C/c2cccc(Br)c2)SC1=S)NNC(=O)c1cccnc1	-11	.
O=C(c1cc(S(=O)(=O)N2CCCCC2)ccc1F)N1CCCCC1	79	9
Cc1cc(C)n2nc(C(=O)NCc3ccccc3)cc2n1	-9	88*
CCOC(=O)c1cc2sccc2n1CCCN1C(=O)c2ccccc2C1=O	-6	-12
O=C(O)c1ccc2c(c1)C(=O)N(NC(=O)c1ccccc1)C2=O	-9	.
Cc1cccc(CSc2nnnn2-c2ccccc2)c1	10	.
CCOC(=O)C(=O)Nc1ccc2c(c1)OCO2	-9	.
COc1ccc(Cn2c(C)nc3c(c2=O)c2nc4ccccc4nc2n3Cc2ccco2)cc1	.	81*
CCOc1ccccc1NC(=O)c1c(NC(=O)CNCc2ccco2)sc2c1CCC2	.	72*
CC(C)C1N(C(=O)CN2CCCC2)CCN1S(=O)(=O)c1ccccc1 (stereo not drawn)	-9	-7
CCn1c(SCC(=O)Nc2ccc(NC(=O)c3ccco3)c(OC)c2)nc2ccccc2c1=O	95*	21
CCC(=O)NCCc1nc(-c2ccccc2)no1	6	.
CCN(Cc1ccncc1)S(=O)(=O)c1ccc(C(C)=O)cc1	-7	46
COc1ccc(S(=O)(=O)Nc2cc(C)c(O)cc2C(C)C)cc1	-42	55*
CCN1CCN(c2ccc(NC(=O)C(C)C)cc2Cl)CC1	-7	.
c1ccc2nc3[nH]cnc3nc2c1	6	5
O=C(NCCN1C(=O)C2C3C=CC(C3)C2C1=O)N1CCCCC1 (stereo not drawn)	-10	-4
O=C(Nc1ccccc1N1CCOCC1)c1ccc2c(c1)C(=O)N(Cc1ccncc1)C2=O	-11	-1
C=CCn1c(SCC(=O)NCc2ccco2)nnc1-c1ccc2ccccc2n1	.	-15
CCn1c(=O)c(C(=O)Nc2nc3ccccc3[nH]2)c(O)c2ccccc21	-3	75*
